D2 ag-1 = HTS Assay for Allosteric Agonists of the Human D2 Dopamine Receptor: Primary Screen for Agonists. D(2) dopamine receptor (Homo sapiens), P14416. AID 485358, 2010. HEK293 T-REx D2 cells, calcium flux agonist mode. activation, % at 2 µM. 0.53% of 340,000 active;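 active = activation over 3 SD above normal in the single-dose calcium agonist read, cut at about 30% in these data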; note: 0% is about no effect
Target sequence (P14416 whole entry, looked up): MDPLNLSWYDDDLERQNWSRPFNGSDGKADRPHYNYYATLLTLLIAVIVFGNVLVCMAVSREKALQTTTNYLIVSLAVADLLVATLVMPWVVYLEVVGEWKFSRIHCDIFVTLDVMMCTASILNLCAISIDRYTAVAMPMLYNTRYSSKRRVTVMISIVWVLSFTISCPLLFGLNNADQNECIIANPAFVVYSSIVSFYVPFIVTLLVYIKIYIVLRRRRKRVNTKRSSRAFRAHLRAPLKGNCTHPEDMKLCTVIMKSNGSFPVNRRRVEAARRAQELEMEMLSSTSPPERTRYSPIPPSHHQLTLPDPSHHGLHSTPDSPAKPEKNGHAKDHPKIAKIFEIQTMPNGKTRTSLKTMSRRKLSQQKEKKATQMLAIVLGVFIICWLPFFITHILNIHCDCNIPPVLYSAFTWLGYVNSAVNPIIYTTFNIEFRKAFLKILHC
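Agonism is scored from calcium flux in a force-coupled, inducible HEK293 cell line expressing D2, read kinetically for 180 s after compound addition against dopamine controls.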
D2 ag-2 = Beta-Arrestin HTS for Positive Allosteric Modulators of the Human D2 Dopamine Receptor: Agonists | D(2) dopamine receptor (Homo sapiens), P14416 | DiscoveRx PathHunter D2 beta-arrestin, luminescence, 90 min; 100% = 57 uM dopamine signal | activation, % (test concentration not listed) | 0.084% of 360,000 active; in the data active = activation above about 40%; inconclusive = between about 15% and that limit
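Agonist mode: compounds alone added to overnight-plated D2 PathHunter cells for 90 min at 37 C, with 57 uM final dopamine (EC100) defining full response. Beta-arrestin recruitment detected by chemiluminescent reagent, read after 1 h at ambient temperature.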
D2 antag = HTS Assay for Allosteric Antagonists of the Human D2 Dopamine Receptor: Primary Screen for Antagonists; inhibition, % at 10 µM; HEK293 TREx D2 cells, calcium flux, dopamine EC80; D(2) dopamine receptor (Homo sapiens), P14416; AID 485344, 2010; 2% of 340,000 active; in the data active = inhibition above about 30%; inactive = below that, where a call was filed; note: 0% is about no effect
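Cells plated overnight at 30 C with tetracycline; no-wash calcium dye, 30–90 min RT; 10 s baseline; compound pinned; 180 s read; EC80 dopamine added; another 180 s read.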
D2 PAM-1 = HTS Assay for Positive Allosteric Modulators of the Human D2 Dopamine Receptor: Primary Screen for Potentiators | D(2) dopamine receptor (Homo sapiens), P14416 | HEK293 T-REx D2, calcium flux, EC20 dopamine potentiation | potentiation, % at 10 µM | 0.34% of 340,000 active;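 active = potentiation over 3 SD above the plate norm, cut at about 30% in these data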; note: 0% is about no effect
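Primary screen. Calcium kinetics in induced HEK293 T-REx D2 cells: compound pre-addition 180 s, EC20 dopamine, 180 s more.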
D2 PAM-2 = Beta-Arrestin HTS for Positive Allosteric Modulators of the Human D2 Dopamine Receptor: Potentiators; potentiation, % (concentration not given with the values); D(2) dopamine receptor (Homo sapiens), P14416; DiscoveRx D2 beta-arrestin cells, luminescence, 90 min; 100% = 57 uM dopamine signal; 0.23% of 360,000 active; in the data active = potentiation above about 50%; inconclusive = mostly about 30% to 49%
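PathHunter D2 cells, attached overnight at 37 deg C, received compound in DMSO plus dopamine at EC20 (50 nM final) for 90 min at 37 deg C. Beta-arrestin recruitment was read as luminescence after 1 h with detection reagent at ambient temperature.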
D3 arrestin ag = qHTS of D3 Dopamine Receptor Agonist: D3 Dopamine Receptor B-arrestin Agonist Confirmatory Assay; AID 720506, 2013; DiscoveRx D3 beta-arrestin cells, luminescence, 90 min; 4% of 2,300 active; shares compounds with D2 ag-1; Potency, µM (titrated, usually from 76.9 µM), for inactives: at the highest dose activation, most hits filed as activators;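 note: potency is the fitted concentration of half-maximal effect; 100% = dopamine control response; nearly all actives have a fitted effect of over 70% in size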
D2 ag-3 = qHTS of D3 Dopamine Receptor Agonist: D2 Dopamine Receptor B-arrestin Agonist Counterscreen; 5.9% of 2,300 active; DiscoveRx PathHunter D2 beta-arrestin, luminescence, 90 min; response scale: percent relative to full dopamine signal; shares compounds with D2 ag-1; Potency, µM (doses to about 76.9 µM), without a hit: top-dose activation, actives largely listed as activators; AID 720507, 2013; note: potency is the fitted concentration of half-maximal effect; % of control where 0% means no effect; nearly all actives have a fitted effect of over 70% in size
Active calls of the source: *; u = inconclusive; x = no result shown. An excerpt weighted towards active compounds, which were near 2.4% of everything screened. Unless noted, calls come from the whole dose curve; as a rule, active = well fitted activation curve with a large enough effect; inconclusive = small, poorly fitted or top-dose-only effect; inactive = flat fitted curve, though single readings scatter.

SMILES | D2 ag-1 | D2 ag-2 | D2 antag | D2 PAM-1 | D2 PAM-2 | D3 arrestin ag | D2 ag-3
COc1ccc(OCCCCn2c(CO)nc3ccccc32)cc1 | 1 | 10 | 74* | 2 | 3 | 5% | 4%
CCOc1ccc(OCc2cccc(C(=O)O)c2)cc1 | 0 | 3 | -16 | -1 | -1 | x | x
CS(=O)(=O)N(CCCC(=O)N1CCCCCC1)c1cccc(Cl)c1 | 0 | -4 | 26 | 8 | -10 | -7% | -1%
O=c1c2cccnc2[nH]c(=S)n1CCCN1CCN(c2ccccc2F)CC1 | 82* | u | 116* | -23 | -5 | 8% | u
CCc1nn2c(=O)cc(COC(=O)c3cccs3)nc2s1 | 0 | x | x | 19 | x | x | x
Cn1cc(CC(=O)NCc2ccc(F)cc2)c2ccccc21 | 0 | -1 | -29 | 9 | -6 | x | x
O=C(CN1CCN(c2ccccn2)CC1)Nc1cccc(F)c1 | 27 | 4 | -19 | -5 | -4 | 3% | -1%
Cc1cccc(Nc2nc(N)c([N+](=O)[O-])c(N3CCCC(C)C3)n2)c1 (centres undefined) | 1 | -8 | 13 | 18 | -28 | x | x
Cc1nnc(C)n1/N=C/c1ccc(O)cc1 | 0 | 0 | -4 | 2 | -6 | x | x
O=S(=O)(c1ccc(OCC(O)CN2CCN(c3ccccc3)CC2)cc1)N1CCOCC1 (centres undefined) | 85* | 44* | 96* | -23 | 13 | u | 7.1µM*
Oc1ccc(CNCC2COc3ccccc3O2)cc1 (centres undefined) | 68* | 11 | 185* | -28 | -28 | -4% | 19%
COc1ccc(CCNc2nc(SCc3ccccc3F)nc3ccccc23)cc1OC | 0 | x | x | 7 | x | x | x
Cn1c(NCC(O)c2ccccc2)nc2c1c(=O)n(Cc1ccc(Cl)cc1)c(=O)n2C (centres undefined) | 0 | -2 | -13 | 5 | -2 | x | x
COc1ccc(CNCCNC(=O)c2ccco2)c(OC)c1OC | 48* | 2 | -6 | -15 | -18 | -4% | -4%
O=C(C1CC(=O)N(c2ccc(F)cc2)C1)N1CCC(c2nc3ccccc3[nH]2)CC1 (centres undefined) | 0 | 1 | -13 | -20 | -10 | x | x
Cc1c(C(=O)NC(C)c2ccccc2)sc2ncnc(N(C)C3CCCCC3)c12 (centres undefined) | 0 | x | x | 5 | x | x | x
CC(=O)Nc1ccc(NC(=O)C2CCCN(S(=O)(=O)c3ccc(-n4cnnn4)cc3)C2)cc1 (centres undefined) | 5 | -6 | 12 | x | 2 | x | x
COc1ccc(CCNC(=O)COC(=O)Cn2cnc3c2c(=O)n(C)c(=O)n3C)cc1 | 0 | 9 | -1 | 1 | -13 | x | x
Cc1cccc(C(=O)Nc2nc3nc(-c4ccccc4)cc(=O)n3[nH]2)c1 | x | x | x | 0 | x | x | x
COc1ccc(CC(=O)NCc2ccc3c(c2)CCN3C(=O)c2ccc(C)cc2)cc1OC | 1 | x | x | -13 | x | x | x
CCCCN1CCCCC1(C)C(=O)NCc1cccc(OC)c1 (centres undefined) | x | -4 | x | x | -3 | x | x
